The panel holds about 83,000 compounds, 20% with a hit somewhere; the sample as a whole holds those more often.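 Assay: single dose, 48 h. Readout: percent growth (0 = no net growth; negative = cell death). Active: <10.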 Calls of active or inactive are those of the source.
Experiments:
Assay in all cases: NCI-60 one-dose screen, 48 h (100 = growth as untreated, 0 = no growth, -100 = all killed)
Details in all cases: 10 µM unless noted
SK-MEL-2 melanoma = test system: SK-MEL-2 melanoma
EKVX NSCLC = test system: EKVX NSCLC
SN12C renal = test system: SN12C renal
UO-31 renal = test system: UO-31 renal
TK-10 renal = test system: TK-10 renal
ACHN renal = test system: ACHN renal
CAKI-1 renal = test system: CAKI-1 renal
CCRF-CEM leukemia = test system: CCRF-CEM leukemia
MOLT-4 leukemia = test system: MOLT-4 leukemia
SR leukemia = test system: SR leukemia
RPMI-8226 leukemia = test system: RPMI-8226 leukemia
OVCAR-8 ovarian = test system: OVCAR-8 ovarian
OVCAR-5 ovarian = test system: OVCAR-5 ovarian
OVCAR-4 ovarian = test system: OVCAR-4 ovarian
SK-OV-3 ovarian = test system: SK-OV-3 ovarian
IGROV1 ovarian = test system: IGROV1 ovarian
HS 578T breast = test system: HS 578T breast
NCI/ADR-RES ovarian = test system: NCI/ADR-RES ovarian
OVCAR-3 ovarian = test system: OVCAR-3 ovarian

Measured: growth

NS(=O)(=O)c1ccc(CCn2c(-c3ccc(C(=O)O)cc3)nc(-c3ccccc3)c2-c2ccccc2)cc1
inactive: SK-MEL-2 melanoma 104% | EKVX NSCLC 100% | SN12C renal 101% | UO-31 renal 90.8% | TK-10 renal 102% | ACHN renal 103% | CAKI-1 renal 88.7% | CCRF-CEM leukemia 104% | MOLT-4 leukemia 108% | SR leukemia 99.7% | RPMI-8226 leukemia 100% | OVCAR-8 ovarian 111% | OVCAR-5 ovarian 103% | OVCAR-4 ovarian 99.4% | SK-OV-3 ovarian 111% | IGROV1 ovarian 108% | HS 578T breast 101% | NCI/ADR-RES ovarian 105%

NC1=NC2(CCCC2)N(c2ccc(S(=O)(=O)Nc3nccs3)cc2)C(N)=N1
inactive: SK-MEL-2 melanoma 116% | EKVX NSCLC 98.7% | SN12C renal 102% | UO-31 renal 83.6% | TK-10 renal 104% | ACHN renal 103% | CAKI-1 renal 93.6% | CCRF-CEM leukemia 95.9% | MOLT-4 leukemia 102% | SR leukemia 98.2% | RPMI-8226 leukemia 94.1% | OVCAR-8 ovarian 105% | OVCAR-5 ovarian 101% | OVCAR-4 ovarian 110% | SK-OV-3 ovarian 114% | IGROV1 ovarian 103% | OVCAR-3 ovarian 116% | HS 578T breast 109% | NCI/ADR-RES ovarian 100%

CCOC(=O)c1ccc(NC2=C(Cl)C(=O)c3nc(C)ccc3C2=O)cc1
active: UO-31 renal 2.37% | ACHN renal -9.88% | CCRF-CEM leukemia 6.88% | RPMI-8226 leukemia 4.69% | OVCAR-4 ovarian -62.7% | IGROV1 ovarian 7.95% | OVCAR-3 ovarian -18.8%
inactive: SK-MEL-2 melanoma 78.2% | EKVX NSCLC 68.4% | SN12C renal 75.8% | TK-10 renal 99.4% | CAKI-1 renal 75.4% | MOLT-4 leukemia 16.3% | SR leukemia 22.6% | OVCAR-8 ovarian 68.4% | OVCAR-5 ovarian 91.5% | SK-OV-3 ovarian 94.4% | HS 578T breast 50.2% | NCI/ADR-RES ovarian 45.9%

Cc1ccc(/C=N/Nc2nc(Nc3ccccc3)nc(Nc3ccc(S(N)(=O)=O)cc3)n2)cc1
inactive: SK-MEL-2 melanoma 77.8% | EKVX NSCLC 78.1% | SN12C renal 82.5% | UO-31 renal 68.1% | TK-10 renal 94.5% | ACHN renal 61.2% | CAKI-1 renal 61% | CCRF-CEM leukemia 42% | MOLT-4 leukemia 40.4% | SR leukemia 35.5% | RPMI-8226 leukemia 44% | OVCAR-8 ovarian 69.2% | OVCAR-5 ovarian 84.5% | OVCAR-4 ovarian 69.6% | SK-OV-3 ovarian 110% | IGROV1 ovarian 53.4% | HS 578T breast 62.9% | NCI/ADR-RES ovarian 101%

CCN(CC)CCOc1ccc(C(=C(c2ccccc2)C2CCCC2)c2ccc(OCCN(CC)CC)cc2)cc1
inactive: EKVX NSCLC 48.4% | UO-31 renal 86.5% | TK-10 renal 74.3% | ACHN renal 95.3% | CAKI-1 renal 94.2% | OVCAR-8 ovarian 40.5% | OVCAR-5 ovarian 38.5% | OVCAR-4 ovarian 34.7% | SK-OV-3 ovarian 21.2% | OVCAR-3 ovarian 16.9% | HS 578T breast 12.8% | NCI/ADR-RES ovarian 97.1%
active: SK-MEL-2 melanoma 6.57% | SN12C renal 6.33% | CCRF-CEM leukemia 8.31% | MOLT-4 leukemia 0.859% | SR leukemia -5.92% | RPMI-8226 leukemia -30.8% | IGROV1 ovarian -40.4%

C[C@@H]1OCC2(CCN(c3cnc(C(=O)Nc4cc(F)cc5cccnc45)cn3)CC2)[C@@H]1N
inactive: SK-MEL-2 melanoma 97.9% | EKVX NSCLC 78.2% | SN12C renal 59.6% | UO-31 renal 41.1% | TK-10 renal 90.8% | ACHN renal 31.8% | CAKI-1 renal 45.8% | CCRF-CEM leukemia 15.7% | MOLT-4 leukemia 20.8% | RPMI-8226 leukemia 55.5% | OVCAR-8 ovarian 86.8% | OVCAR-5 ovarian 80% | OVCAR-4 ovarian 14.8% | SK-OV-3 ovarian 102% | IGROV1 ovarian 28% | OVCAR-3 ovarian 18.7% | HS 578T breast 66.6% | NCI/ADR-RES ovarian 76.4%
active: SR leukemia 2.82%

Cc1cc(NS(=O)(=O)c2ccc(NC(=O)CSc3nc4ccccc4c(=O)n3-c3ccccc3)cc2)no1
inactive: SK-MEL-2 melanoma 109% | EKVX NSCLC 96.8% | SN12C renal 101% | UO-31 renal 85.9% | TK-10 renal 108% | ACHN renal 98.1% | CAKI-1 renal 94.9% | CCRF-CEM leukemia 96.8% | MOLT-4 leukemia 107% | SR leukemia 97.9% | RPMI-8226 leukemia 110% | OVCAR-8 ovarian 102% | OVCAR-5 ovarian 92.7% | OVCAR-4 ovarian 102% | SK-OV-3 ovarian 106% | IGROV1 ovarian 97.6% | OVCAR-3 ovarian 109% | HS 578T breast 93.3% | NCI/ADR-RES ovarian 102%

CCCN1C=C/C(=C\C(=O)n2ccc3ccccc32)c2ccccc21
inactive: SK-MEL-2 melanoma 105% | EKVX NSCLC 56.5% | SN12C renal 84.1% | UO-31 renal 53% | TK-10 renal 105% | ACHN renal 82.8% | CAKI-1 renal 60.1% | CCRF-CEM leukemia 73.3% | MOLT-4 leukemia 76.5% | SR leukemia 55.9% | RPMI-8226 leukemia 69.3% | OVCAR-8 ovarian 95.6% | OVCAR-5 ovarian 87.8% | OVCAR-4 ovarian 49.9% | SK-OV-3 ovarian 70.2% | IGROV1 ovarian 59.1% | OVCAR-3 ovarian 87.3% | HS 578T breast 101% | NCI/ADR-RES ovarian 88.7%

CCCCCCNC(=O)Oc1ccc(/C(=C(/C)c2ccc(OC)cc2)c2ccc(OCCN3CCCCCC3)cc2)cc1
inactive: SK-MEL-2 melanoma 74.5% | EKVX NSCLC 54.8% | SN12C renal 14.5% | TK-10 renal 92.1% | ACHN renal 47.7% | CAKI-1 renal 17.3% | CCRF-CEM leukemia 12.4% | OVCAR-8 ovarian 41.8% | OVCAR-5 ovarian 61.1% | OVCAR-4 ovarian 47.1% | SK-OV-3 ovarian 66.1% | IGROV1 ovarian 47% | NCI/ADR-RES ovarian 48.2%
active: UO-31 renal 6.69% | MOLT-4 leukemia 9.66% | SR leukemia -6.81% | RPMI-8226 leukemia -2.43% | HS 578T breast 9.93%

Cc1[nH]c(C(=O)Nc2ccccc2OCc2cccc(C(=O)NC3CCNC3)c2)c(Cl)c1Cl (stereo not drawn)
inactive: SK-MEL-2 melanoma 101% | EKVX NSCLC 79.6% | UO-31 renal 84.9% | TK-10 renal 101% | ACHN renal 74.9% | CAKI-1 renal 27.5% | OVCAR-5 ovarian 45.3% | OVCAR-4 ovarian 68.3% | SK-OV-3 ovarian 107% | IGROV1 ovarian 31.2% | HS 578T breast 87.6% | NCI/ADR-RES ovarian 67.1%
active: SN12C renal -33.5% | CCRF-CEM leukemia 6.3% | MOLT-4 leukemia 1.73% | SR leukemia -0.792% | RPMI-8226 leukemia -10% | OVCAR-8 ovarian -37% | OVCAR-3 ovarian -26.7%

CN1CCN(c2ccc(Nc3nc(NCCNS(=O)(=O)c4ccc(Cl)cc4)c4sccc4n3)cc2)CC1
inactive: SK-MEL-2 melanoma 110% | EKVX NSCLC 91.6% | SN12C renal 97.7% | UO-31 renal 80% | TK-10 renal 128% | ACHN renal 98.2% | CAKI-1 renal 72.8% | CCRF-CEM leukemia 75.7% | MOLT-4 leukemia 73.6% | SR leukemia 22.7% | RPMI-8226 leukemia 80.8% | OVCAR-8 ovarian 101% | OVCAR-5 ovarian 98.7% | OVCAR-4 ovarian 84% | SK-OV-3 ovarian 121% | IGROV1 ovarian 92.9% | HS 578T breast 81.2% | NCI/ADR-RES ovarian 100%

COc1ccc2c(c1)c(-c1nnc(N)nc1-c1c[nH]c3ccc(F)cc13)cn2C
inactive: SK-MEL-2 melanoma 36.3% | EKVX NSCLC 55.5% | SN12C renal 69.5% | UO-31 renal 75.6% | TK-10 renal 90% | ACHN renal 64.5% | CAKI-1 renal 41.6% | CCRF-CEM leukemia 22.3% | MOLT-4 leukemia 26.2% | SR leukemia 12.5% | RPMI-8226 leukemia 28.2% | OVCAR-8 ovarian 59.5% | OVCAR-5 ovarian 84.2% | OVCAR-4 ovarian 86.3% | IGROV1 ovarian 45.7% | HS 578T breast 49.8% | NCI/ADR-RES ovarian 75.2%
active: OVCAR-3 ovarian 3.98%

CN1CCN(Cc2ccc(NC(=O)c3cncc(C#Cc4cnc5ccc(N)nn45)c3)cc2C(F)(F)F)CC1
inactive: EKVX NSCLC 37.1% | SN12C renal 15.7% | UO-31 renal 96.3% | TK-10 renal 40.4% | ACHN renal 27.7% | CAKI-1 renal 13.8% | CCRF-CEM leukemia 11.8% | RPMI-8226 leukemia 24.7% | OVCAR-8 ovarian 16.5% | OVCAR-4 ovarian 46.1% | SK-OV-3 ovarian 45.3% | HS 578T breast 20.6% | NCI/ADR-RES ovarian 89.8%
active: SK-MEL-2 melanoma -27.9% | MOLT-4 leukemia 7.21% | SR leukemia 5.19% | IGROV1 ovarian -4.68%

CCc1cc(OC(=O)N2CCN(CCC(C)(COC(C)(C)C)COC(C)(C)C)CC2)ccc1Nc1cc(-c2ccc(-n3cccn3)cc2)[nH]n1
inactive: SK-MEL-2 melanoma 102% | EKVX NSCLC 66.1% | SN12C renal 62.1% | UO-31 renal 81.3% | TK-10 renal 103% | ACHN renal 81% | CAKI-1 renal 64.9% | CCRF-CEM leukemia 56.7% | MOLT-4 leukemia 52.9% | SR leukemia 37.9% | RPMI-8226 leukemia 60.5% | OVCAR-8 ovarian 84.3% | OVCAR-5 ovarian 89.1% | OVCAR-4 ovarian 60.8% | SK-OV-3 ovarian 105% | IGROV1 ovarian 67% | HS 578T breast 68.2% | NCI/ADR-RES ovarian 74.5%

O=[N+]([O-])c1ccc(NC(=S)NNC(=S)Nc2ccc(F)cc2)cc1
inactive: SK-MEL-2 melanoma 105% | EKVX NSCLC 94.8% | SN12C renal 90.7% | UO-31 renal 70.2% | TK-10 renal 103% | ACHN renal 78.9% | CAKI-1 renal 68.7% | CCRF-CEM leukemia 103% | MOLT-4 leukemia 80.8% | SR leukemia 91% | RPMI-8226 leukemia 85.6% | OVCAR-8 ovarian 91.7% | OVCAR-5 ovarian 89.9% | OVCAR-4 ovarian 95.7% | SK-OV-3 ovarian 116% | IGROV1 ovarian 83.5% | HS 578T breast 102% | NCI/ADR-RES ovarian 84.2%

O=C(CSc1nnc(-c2cccs2)n1-c1ccccc1)Nc1ccccc1
inactive: SK-MEL-2 melanoma 108% | EKVX NSCLC 76.7% | SN12C renal 83.5% | UO-31 renal 64.4% | TK-10 renal 105% | ACHN renal 59.6% | CAKI-1 renal 63.6% | CCRF-CEM leukemia 93.7% | MOLT-4 leukemia 93.6% | SR leukemia 61.3% | RPMI-8226 leukemia 99.7% | OVCAR-8 ovarian 53.5% | OVCAR-5 ovarian 96.7% | OVCAR-4 ovarian 56.3% | SK-OV-3 ovarian 80.1% | IGROV1 ovarian 89.9% | OVCAR-3 ovarian 84.2% | HS 578T breast 33.2% | NCI/ADR-RES ovarian 61.9%

CN1CCN(Cc2ccc(/C=N/Nc3ccnc4cc(Cl)ccc34)cc2)CC1
inactive: SK-MEL-2 melanoma 113% | EKVX NSCLC 82.6% | SN12C renal 87.9% | UO-31 renal 78.8% | TK-10 renal 162% | ACHN renal 90.5% | CAKI-1 renal 77.5% | CCRF-CEM leukemia 56.9% | MOLT-4 leukemia 63.1% | RPMI-8226 leukemia 46.7% | OVCAR-8 ovarian 80.1% | OVCAR-5 ovarian 102% | OVCAR-4 ovarian 83% | SK-OV-3 ovarian 107% | IGROV1 ovarian 69.2% | HS 578T breast 89.3% | NCI/ADR-RES ovarian 87%
active: SR leukemia 2.66%
